This note sets out measurements from PubChem BioAssay (NCATS).

The nature of assay [1]: Quantitative High-Throughput drug screen in 47 multiple myeloma cell lines against the NCATS MIPE library collection: KMS12PE_JCRB cell viability assay (AID 1918972). For viability: series mostly up to about 46 µM. Note: nearly all actives have a fitted effect of over 30% in size. A digest of the protocol:
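We plated 500 myeloma cells per well, pinned in MIPE 4.0 compounds, and incubated for 48 hours at 37C. ATP was then quantified with CellTiter-Glo, with DMSO and media-only wells defining 100% and 0%.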

Assay [2] can be described thus: Quantitative High-Throughput drug screen in 47 multiple myeloma cell lines against the NCATS MIPE library collection: NCIH929_DSMZ cell viability assay (AID 1918978). Note: nearly all actives have a fitted effect of over 35% in size. A digest of the protocol:
(§1)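 Plated at 500 cells per well, myeloma lines received MIPE 4.0 compounds by pin tool. Following 48 h culture at 37 °C, CellTiter-Glo luminescence gave viability relative to DMSO and media-only controls.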

Assay [3] can be described thus: Quantitative High-Throughput drug screen in 47 multiple myeloma cell lines against the NCATS MIPE library collection: OCIMY1_PLB cell viability assay (AID 1918979). For viability: series mostly up to about 46 µM. Note: nearly all actives have a fitted effect of over 35% in size. A digest of the protocol: as §1
The nature of assay [4]: Quantitative High-Throughput drug screen in 47 multiple myeloma cell lines against the NCATS MIPE library collection: MM1R_ATCC cell viability assay (AID 1918981). Note: nearly all actives have a fitted effect of over 35% in size. A digest of the protocol: as §1
Assay [5] is described as follows: Quantitative High-Throughput drug screen in 47 multiple myeloma cell lines against the NCATS MIPE library collection: MM1S_ATCC cell viability assay (AID 1918980). Note: nearly all actives have a fitted effect of over 45% in size. A digest of the protocol: as §1
Assay [6] is described as follows: Quantitative High-Throughput drug screen in 47 multiple myeloma cell lines against the NCATS MIPE library collection: KMS20_JCRB cell viability assay (AID 1918973). Note: nearly all actives have a fitted effect of over 45% in size. A digest of the protocol:
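qHTS of the MIPE 4.0 collection: 500 myeloma cells/well, 48 h drug exposure at 37C in 5% CO2, then CellTiter-Glo for 5 min at room temperature before luminescence reading.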

The nature of assay [7]: Quantitative High-Throughput drug screen in 47 multiple myeloma cell lines against the NCATS MIPE library collection: KMS26_JCRB cell viability assay (AID 1918975). Note: nearly all actives have a fitted effect of over 45% in size. A digest of the protocol:
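Viability readout: CellTiter-Glo luminescence following 5 min room-temperature incubation with reagent. Prior exposure: 48 h, 37C, humidified 5% CO2, 500 cells per well.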

Records with an inconclusive call do not appear. Active and inactive are the calls of the source. Calls come from the whole dose curve; as a rule, active = well fitted curve in the direction sought with a large enough effect; inconclusive = small, poorly fitted or top-dose-only effect, or another doubt; inactive = no such curve, though single readings can be large; an effect the other way counts as inactive or inconclusive.
Potency is the fitted concentration of half-maximal effect.

On to `CNCc1ccc(-c2[nH]c3cc(F)cc4c3c2CCNC4=O)cc1`, for which the Potency result in assay [1], in assay [2], in assay [3] and in assay [4] was “inactive” throughout.

`O=C(C1CC1)N1CC[C@@H](Cn2c(-c3ccc(-c4ccc5occc5c4)cc3)nc3cnccc32)C1`: in assay [1], the Potency is 29.6 µM (active). Also, the Potency result in assay [2], in assay [3] and in assay [5] was “inactive” each time.

Turning to `CC1(C)CNc2cc(NC(=O)c3cccnc3NCc3ccncc3)ccc21`, the Potency is 4.18 µM (active) in assay [1] and 20.9 µM (active) in assay [4]. The Potency entry in assay [3] is “inactive”.

Regarding `CN(C)c1ccc(Nc2nc(N)n(C(=O)c3c(F)cccc3F)n2)cc1`, the Potency in assay [1] is 16.6 µM (active); in assay [2], 26.4 µM (active); in assay [5], 14.8 µM (active); in assay [4], 18.7 µM (active). Besides, the Potency result in assay [3] is “inactive”.

As to `CCC(C)N(C)C(=O)c1cc2ccccc2c(-c2ccccc2Cl)n1` (stereo not given), the Potency entry in assay [6], in assay [2], in assay [3] and in assay [4] was “inactive” throughout. The Potency in assay [5] is 23.5 µM (active).

For `CC(C)OC(=O)C1=CN(C(=O)c2ccc(F)c(F)c2)CC(C)(C)c2c1[nH]c1ccccc21`, the Potency result in assay [6], in assay [7] and in assay [2] was “inactive” each time.

Consider `OCCn1cc(-c2cnc3nnn(Cc4ccc5ncccc5c4)c3n2)cn1`, for which the Potency in assay [1] is 20.9 µM (active); in assay [5] it was 9.35 µM (active); in assay [4], 18.7 µM (active). Moreover, the Potency entry in assay [2] was “inactive”.

Regarding `Cc1[nH]c(=O)c(C#N)cc1-c1ccc2nccn2c1`, the Potency result in assay [1] and in assay [2] was “inactive” each time.

In the case of `O=C1[C@H](Cc2ccc(O)cc2)N2C(=O)CCN(C(=O)NCc3ccccc3)[C@H]2CN1Cc1cccc2ccccc12`, the Potency result in assay [1] is “inactive”. Moreover, the Potency in assay [2] was 3.72 µM (active); in assay [3], 16.6 µM (active); in assay [5], 3.72 µM (active); in assay [4] it was 3.32 µM (active).

As for `COc1ccccc1[C@H](c1cccc2ccccc12)[C@@](C)(C#N)C(=O)N1CCC(c2cccc(C(F)(F)F)c2)CC1`, the Potency in assay [6] was 1.18 µM (active); in assay [7], 7.43 µM (active); in assay [2], 3.72 µM (active); in assay [5], 5.9 µM (active); in assay [4] it was 4.69 µM (active).
